Among the data in PubChem BioAssay (Tox21) are Potency, max activation and outcome values, retold here.

Where “and” joins values, the source holds several entries; their conditions need not be identical. Equal values may be shown once. Results filed as inconclusive are left out. A structure can be active in one record and inactive in another. Calls of active or inactive are those of the source. Unless noted, the call rests on the fitted dose curve; in most records, active means well fitted curve in the direction sought with a large enough effect in the repeat runs; inconclusive means weak or mixed curves; inactive means no such curve, though single readings can be large; an effect the other way counts as inactive or inconclusive.

Assay [1] is described as follows: Caspase-3/7 induction in HepG2 cells by small molecules, qHTS assay (AID 1346978). Further: nearly all actives have a fitted effect of over 15% in size. In a few lines: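 Caspase-3/7 induction was measured by Caspase-Glo 3/7 luminescence (30 min, room temperature) after a 17 hr compound exposure of wild-type HepG2 cells seeded at 2,000 per well and pre-incubated 5 hr.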
For orientation: Quantitative high-throughput screening tests each substance at several concentrations.

Assay [2] in a line: Caspase-3/7 induction in CHO-K1 cells by small molecules, qHTS assay (AID 1346980). Further: nearly all actives have a fitted effect of over 15% in size. In outline: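 Luminescent Caspase-Glo 3/7 read (30min, room temperature) quantified apoptosis induction. Cells were wild-type CHO-K1, treated with compound for 17hr at 37 C and 5% CO2.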
The nature of assay [3]: Caspase-3/7 induction in HepG2 cells by small molecules, qHTS cell viability counter screen (AID 1346981). Further: series mostly up to about 92 µM; nearly all actives have a fitted effect of over 30% in size. In outline: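 HepG2, WT, 2,000 cells/well; 5 hr pre-incubation 37 C/5% CO2; compound pin-transferred from DMSO; 16 hr exposure; CellTiter-Fluor, 1 hr; fluorescence read.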
Assay [4] concerns the target Nuclear receptor subfamily 1 group I member 2 (Homo sapiens) (UniProt O75469). Briefly: Human pregnane X receptor (PXR) small molecule agonists, qHTS assay (AID 1346982). Further: nearly all actives have a fitted effect of over 35% in size. Further: potency means the concentration at half of the fitted maximal effect. In outline: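 Luciferase signal from ONE-Glo (30 min, room temperature) measured activation of hPXR-driven CYP3A4 reporter expression in PXR-Luc HepG2 cells treated with compounds for 24 hr at 37 C.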

Assay [5] deals with Acetylcholinesterase (Homo sapiens) (UniProt P22303). Briefly: Acetylcholinesterase (AChE) small molecule antagonists: enzyme-based qHTS assay (AID 1347397; calls by dose curve; further: nearly all actives have a fitted effect of over 55% in size). The settings on record: Potency: AChE enzyme activity inhibition. In outline: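 Absorbance-based detection of thiocholine with DTNB served as the read-out. Recombinant human AChE was exposed to compound for 30 min at RT before a 10 min RT incubation with acetylthiocholine.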

The target is the same in assay [6]. Briefly: Acetylcholinesterase (AChE) small molecule antagonists: fluorescence cell-based qHTS assay (AID 1347398; calls by dose curve; further: nearly all actives have a fitted effect of over 50% in size). The settings on record: Potency: AChE activity. In outline: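 Fluorimetric cell-based assay: intact SH-SY5Y cells, 30 min compound preincubation at 37 C, acetylthiocholine substrate with thiol probe Thiolite Green, 40 min RT development, fluorescence 490/520 nm.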

The target is the same in assay [7]. Briefly: Acetylcholinesterase (AChE) small molecule antagonists: enzyme-based qHTS assay with human liver microsomes (AID 1347399; calls by dose curve; further: nearly all actives have a fitted effect of over 60% in size). Particulars: Potency: qHTS inhibition. In a few lines: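 Recombinant human AChE (50 mU/mL in the enzyme mix) and human liver microsomes (0.25 mg/mL final) were preincubated with compound and NADPH (0.25 mg/mL final) for 30 min at 37 C. Acetylthiocholine/DTNB was then added; thiocholine was read colorimetrically after 10 min at room temperature.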

Assay [8] has as its target Cytochrome P450 2D6 (Homo sapiens) (UniProt P10635). Briefly: Cytochrome P450 Family 2 Subfamily D Member 6 (CYP2D6) small molecule antagonists: luciferase reporter qHTS assay (AID 1671196). Further: series mostly up to about 120 µM; nearly all actives have a fitted effect of over 50% in size. In outline:
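Read-out is luminescence from luciferin formed by CYP2D6 turnover of a proluciferin substrate, recorded as relative luminescence units. Reactions ran 1 h at room temperature after NADPH regeneration solution was added.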
For orientation: In a reporter assay the amount or activity of a reporter protein is the signal.

The target in assay [9] is Cytochrome P450 2C19 (Homo sapiens) (UniProt P33261). Briefly: Cytochrome P450 Family 2 Subfamily C Member 19 (CYP2C19) small molecule antagonists: luciferase reporter qHTS assay (AID 1671197). Further: nearly all actives have a fitted effect of over 65% in size. Further: potency means the concentration at half of the fitted maximal effect. In a few lines:
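Quantitative high-throughput screen of the Tox21 library using CYP2C19 with proluciferin substrate. Reaction: NADPH regeneration, 37C, 1 h, after 10 min compound preincubation at room temperature. Readout: luminescence.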

Assay [10] concerns the target Cytochrome P450 2C9 (Homo sapiens) (UniProt P11712). Briefly: Cytochrome P450 Family 2 Subfamily C Member 9 (CYP2C9) small molecule antagonists: luciferase reporter qHTS assay (AID 1671198). Further: nearly all actives have a fitted effect of over 50% in size. Further: potency means the concentration at half of the fitted maximal effect. In a few lines:
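Enzyme-substrate mix preincubated with compound 10 min at room temperature; reaction started with NADPH regeneration solution, 1 h 37C. Luminescent luciferin product read after 20 min detection reagent.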

Assay [11] addresses Cytochrome P450 1A2 (Homo sapiens) (UniProt P05177). Briefly: Cytochrome P450 Family 1 Subfamily A Member 2 (CYP1A2) small molecule antagonists: luciferase reporter qHTS assay (AID 1671199). Further: nearly all actives have a fitted effect of over 50% in size. Further: potency means the concentration at half of the fitted maximal effect. In outline:
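P450-Glo CYP1A2, 1536-well qHTS: enzyme/proluciferin substrate + cpd (DMSO), 10 min RT; NADPH regen, 1 h RT; detection reagent, 20 min; luminescence, RLU.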

Assay [12] has as its target Voltage-gated inwardly rectifying potassium channel KCNH2 (Homo sapiens) (UniProt Q12809). Briefly: Human Ether-a-go-go-Related Gene (hERG) channel small molecule antagonists: fluorescence cell-based qHTS assay (AID 1671200). In a few lines:
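Channel function was assessed by thallium flux. Cells seeded the previous day and kept at 37 C took up FluxOR II dye over 1 h in the dark at room temperature, then sat another 10 min before stimulation.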
(hERG is a cardiac potassium channel; its block is linked to QT prolongation.)

Assay [13] concerns the target Acetylcholinesterase (Homo sapiens) (UniProt P22303). Briefly: Acetylcholinesterase (AChE) small molecule antagonists: colormetric cell-based qHTS assay (AID 1347395; calls by dose curve; further: nearly all actives have a fitted effect of over 30% in size; further: potency means the concentration at half of the fitted maximal effect). In outline:
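Colorimetric read-out: DTNB detects thiocholine released when cellular AChE in SH-SY5Y cells hydrolyses acetylthiocholine. Cells attached overnight, received compound for 30 min at 37 C, then substrate mix for 90 min at 37 C.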

Assay [14] concerns the target Cytochrome P450 3A4 (Homo sapiens) (UniProt P08684). Briefly: Cytochrome P450 Family 3 Subfamily A Member 4 (CYP3A4) small molecule antagonists: luciferase reporter qHTS assay (AID 1671201). In outline:
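Compounds in DMSO were pin-transferred onto CYP3A4 enzyme-substrate mix and held 10 min at room temperature. NADPH regenerating solution started the reaction for 1 h; luciferin detection reagent stopped it, and luminescence was read after 20 min.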

Assay [15] in a line: Caspase-3/7 induction in CHO-K1 cells by small molecules, qHTS cell viability counter screen (AID 1346979). Further: nearly all actives have a fitted effect of over 35% in size. In a few lines:
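Cells (CHO-K1, wild type) are plated at 1,500 per well and incubated 5hr. Test compounds in DMSO are then pinned in, followed by 16hr at 37C and 5% CO2. Viability is read by CellTiter-Fluor fluorescence after 1hr.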

For assay [16], the target named is Nuclear receptor subfamily 1 group I member 2 (Rattus norvegicus) (UniProt Q9R1A7). Briefly: Rat pregnane X receptor (rPXR) activation by small molecules, qHTS assay (AID 1346983). Further: nearly all actives have a fitted effect of over 20% in size. Particulars: rPXR luciferase reporter cells, One-Glo luminescence, 24 h; stronger effect = higher value. In outline: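 Luminescent readout (One-Glo luciferase, 30 min room temperature) followed 24 hr compound treatment at 37 C of rPXR cells plated 2,000 per well and preincubated 5hr; qHTS format with compounds delivered in DMSO.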

The target in assay [17] is Nuclear receptor subfamily 1 group I member 2 (Homo sapiens) (UniProt O75469). Briefly: CYP3A4 induction through human pregnane X receptor (PXR) by small molecules, qHTS assay (AID 1346984). Further: nearly all actives have a fitted effect of over 40% in size. In a few lines: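 Luminescence readout: luciferase signal after One-Glo (30 min, room temperature), following 3 h at 37C with 3uM final Luciferin-IPA P450 substrate. Cells were DPX-2 (HepG2, PXR/CYP3A4-luc co-transfected) dosed for 24 h.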

The target is the same in assay [18]. Briefly: Human pregnane X receptor (PXR) activation by small molecules, qHTS assay (AID 1346985). Further: nearly all actives have a fitted effect of over 40% in size. In a few lines:
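DPX-2 cells (HepG2 co-transfected with a PXR response element and a CYP3A4-promoter luciferase construct) were seeded at 2,000 per well, rested 5 hr at 37C, then exposed to DMSO-dissolved compounds for 24 hr. Activation was read as luciferase luminescence.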
On the % scale 0 is the no-effect control and ±100 the full control effect.

Chain of Cytochrome P450 2C9 (Homo sapiens) (P11712 whole entry, looked up): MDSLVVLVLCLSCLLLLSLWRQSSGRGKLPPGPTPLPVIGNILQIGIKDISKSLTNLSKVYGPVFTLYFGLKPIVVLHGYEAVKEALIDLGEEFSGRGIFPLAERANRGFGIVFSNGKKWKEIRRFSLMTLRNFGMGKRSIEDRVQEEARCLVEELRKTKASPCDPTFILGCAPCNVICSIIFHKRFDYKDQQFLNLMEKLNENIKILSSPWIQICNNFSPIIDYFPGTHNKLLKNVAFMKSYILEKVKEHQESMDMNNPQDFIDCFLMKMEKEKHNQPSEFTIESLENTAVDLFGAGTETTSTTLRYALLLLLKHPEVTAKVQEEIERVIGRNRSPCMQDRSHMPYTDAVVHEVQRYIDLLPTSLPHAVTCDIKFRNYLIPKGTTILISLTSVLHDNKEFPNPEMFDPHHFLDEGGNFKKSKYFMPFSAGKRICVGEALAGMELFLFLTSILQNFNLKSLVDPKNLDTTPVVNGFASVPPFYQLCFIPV
Chain of Voltage-gated inwardly rectifying potassium channel KCNH2 (Homo sapiens) (Q12809 whole entry, looked up): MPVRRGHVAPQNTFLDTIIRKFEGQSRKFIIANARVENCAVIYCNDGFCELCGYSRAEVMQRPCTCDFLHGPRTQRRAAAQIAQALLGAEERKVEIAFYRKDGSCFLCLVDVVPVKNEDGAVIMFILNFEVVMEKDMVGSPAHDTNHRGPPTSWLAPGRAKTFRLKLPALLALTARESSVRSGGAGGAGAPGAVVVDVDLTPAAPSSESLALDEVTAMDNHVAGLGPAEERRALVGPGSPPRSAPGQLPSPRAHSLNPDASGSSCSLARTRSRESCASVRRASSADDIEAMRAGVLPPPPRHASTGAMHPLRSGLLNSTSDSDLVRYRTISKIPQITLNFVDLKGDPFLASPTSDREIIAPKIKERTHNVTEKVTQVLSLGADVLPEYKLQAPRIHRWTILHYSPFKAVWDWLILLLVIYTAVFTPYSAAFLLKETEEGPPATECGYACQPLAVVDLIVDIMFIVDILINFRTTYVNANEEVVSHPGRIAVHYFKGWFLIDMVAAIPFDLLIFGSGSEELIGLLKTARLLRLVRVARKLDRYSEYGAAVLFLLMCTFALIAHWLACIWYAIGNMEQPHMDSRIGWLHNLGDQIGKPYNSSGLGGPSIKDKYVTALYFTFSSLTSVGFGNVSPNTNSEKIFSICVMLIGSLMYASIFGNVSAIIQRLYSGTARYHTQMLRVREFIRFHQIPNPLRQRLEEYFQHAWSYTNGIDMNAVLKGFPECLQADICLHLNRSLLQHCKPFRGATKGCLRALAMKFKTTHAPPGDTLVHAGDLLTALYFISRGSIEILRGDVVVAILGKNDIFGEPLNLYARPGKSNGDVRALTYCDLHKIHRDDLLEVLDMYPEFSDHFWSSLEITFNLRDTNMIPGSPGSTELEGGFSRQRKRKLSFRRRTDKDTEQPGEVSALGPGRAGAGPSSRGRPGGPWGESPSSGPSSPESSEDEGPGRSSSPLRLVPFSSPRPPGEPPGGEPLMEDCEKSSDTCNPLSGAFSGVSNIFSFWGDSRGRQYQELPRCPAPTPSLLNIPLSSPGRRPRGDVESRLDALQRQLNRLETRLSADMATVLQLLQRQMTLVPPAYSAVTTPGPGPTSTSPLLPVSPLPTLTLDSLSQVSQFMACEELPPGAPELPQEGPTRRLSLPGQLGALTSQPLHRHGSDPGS
Chain of Cytochrome P450 3A4 (Homo sapiens) (P08684 whole entry, looked up): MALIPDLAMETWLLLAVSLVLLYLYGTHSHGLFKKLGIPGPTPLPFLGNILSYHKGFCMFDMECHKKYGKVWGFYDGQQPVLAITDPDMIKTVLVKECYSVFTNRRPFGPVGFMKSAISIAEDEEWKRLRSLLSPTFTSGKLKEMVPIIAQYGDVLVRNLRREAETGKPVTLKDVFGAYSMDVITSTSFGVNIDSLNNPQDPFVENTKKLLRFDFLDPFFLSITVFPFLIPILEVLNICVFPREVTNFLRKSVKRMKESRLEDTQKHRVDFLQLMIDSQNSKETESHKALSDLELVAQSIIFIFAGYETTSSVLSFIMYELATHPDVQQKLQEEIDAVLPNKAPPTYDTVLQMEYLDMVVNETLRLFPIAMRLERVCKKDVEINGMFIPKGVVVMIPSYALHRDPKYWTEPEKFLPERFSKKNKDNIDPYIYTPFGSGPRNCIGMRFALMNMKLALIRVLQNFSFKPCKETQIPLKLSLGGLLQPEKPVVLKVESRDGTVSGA
Chain of Acetylcholinesterase (Homo sapiens) (P22303 whole entry, looked up): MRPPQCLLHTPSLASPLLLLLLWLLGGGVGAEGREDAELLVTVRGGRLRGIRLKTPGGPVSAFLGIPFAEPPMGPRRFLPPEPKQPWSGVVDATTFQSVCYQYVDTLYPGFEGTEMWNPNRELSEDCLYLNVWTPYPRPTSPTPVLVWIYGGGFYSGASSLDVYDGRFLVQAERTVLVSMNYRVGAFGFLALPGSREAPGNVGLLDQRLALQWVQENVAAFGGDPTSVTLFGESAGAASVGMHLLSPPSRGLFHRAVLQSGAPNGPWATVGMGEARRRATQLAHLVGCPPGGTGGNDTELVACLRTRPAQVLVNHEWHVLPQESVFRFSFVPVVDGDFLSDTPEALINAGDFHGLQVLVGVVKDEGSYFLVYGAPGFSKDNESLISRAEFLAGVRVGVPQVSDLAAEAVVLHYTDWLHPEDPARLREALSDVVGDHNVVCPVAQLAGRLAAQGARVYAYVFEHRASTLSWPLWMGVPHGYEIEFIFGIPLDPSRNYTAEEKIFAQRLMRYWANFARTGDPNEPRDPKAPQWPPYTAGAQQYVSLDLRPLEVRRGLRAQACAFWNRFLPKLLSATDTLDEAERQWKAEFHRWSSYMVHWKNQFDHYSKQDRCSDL
Chain of Cytochrome P450 1A2 (Homo sapiens) (P05177 whole entry, looked up): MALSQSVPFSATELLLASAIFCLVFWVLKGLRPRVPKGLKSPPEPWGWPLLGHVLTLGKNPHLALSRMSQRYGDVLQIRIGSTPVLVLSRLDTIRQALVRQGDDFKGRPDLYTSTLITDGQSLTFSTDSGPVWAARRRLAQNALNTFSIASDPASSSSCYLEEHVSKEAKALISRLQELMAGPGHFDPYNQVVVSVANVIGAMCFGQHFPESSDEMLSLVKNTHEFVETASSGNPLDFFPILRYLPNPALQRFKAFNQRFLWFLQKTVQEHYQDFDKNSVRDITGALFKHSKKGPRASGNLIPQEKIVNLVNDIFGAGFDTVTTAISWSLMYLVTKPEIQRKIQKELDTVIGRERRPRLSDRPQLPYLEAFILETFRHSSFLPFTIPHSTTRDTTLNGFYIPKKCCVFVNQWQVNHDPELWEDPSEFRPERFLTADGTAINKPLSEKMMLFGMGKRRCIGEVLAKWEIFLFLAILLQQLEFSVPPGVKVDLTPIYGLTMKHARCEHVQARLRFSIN
Chain of Cytochrome P450 2D6 (Homo sapiens) (P10635 whole entry, looked up): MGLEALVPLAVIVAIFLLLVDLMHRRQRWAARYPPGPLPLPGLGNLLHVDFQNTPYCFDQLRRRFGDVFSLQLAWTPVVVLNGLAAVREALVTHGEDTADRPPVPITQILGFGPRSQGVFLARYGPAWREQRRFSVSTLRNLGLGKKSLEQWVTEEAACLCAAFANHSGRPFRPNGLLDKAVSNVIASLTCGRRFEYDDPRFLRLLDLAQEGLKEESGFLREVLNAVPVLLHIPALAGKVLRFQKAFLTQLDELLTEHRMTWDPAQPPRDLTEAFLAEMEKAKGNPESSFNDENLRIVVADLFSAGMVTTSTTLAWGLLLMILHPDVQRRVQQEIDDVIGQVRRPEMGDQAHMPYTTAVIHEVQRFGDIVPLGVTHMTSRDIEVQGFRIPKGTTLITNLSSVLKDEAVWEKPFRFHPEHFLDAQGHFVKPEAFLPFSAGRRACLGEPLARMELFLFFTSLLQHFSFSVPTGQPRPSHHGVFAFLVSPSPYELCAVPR
Chain of Cytochrome P450 2C19 (Homo sapiens) (P33261 whole entry, looked up): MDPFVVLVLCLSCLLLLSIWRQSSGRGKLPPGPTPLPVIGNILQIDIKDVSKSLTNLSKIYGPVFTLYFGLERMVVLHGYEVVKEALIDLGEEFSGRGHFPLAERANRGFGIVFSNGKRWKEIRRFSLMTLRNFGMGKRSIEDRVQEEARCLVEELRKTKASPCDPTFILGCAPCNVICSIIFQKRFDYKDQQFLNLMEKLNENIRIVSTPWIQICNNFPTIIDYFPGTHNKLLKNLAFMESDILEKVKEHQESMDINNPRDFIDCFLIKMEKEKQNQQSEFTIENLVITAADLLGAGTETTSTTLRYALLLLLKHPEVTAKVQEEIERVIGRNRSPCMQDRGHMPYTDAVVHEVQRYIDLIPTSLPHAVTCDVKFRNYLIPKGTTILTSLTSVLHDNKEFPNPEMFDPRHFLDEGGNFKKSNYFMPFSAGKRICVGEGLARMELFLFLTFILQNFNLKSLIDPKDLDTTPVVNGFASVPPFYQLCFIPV
Chain of Nuclear receptor subfamily 1 group I member 2 (Homo sapiens) (O75469 whole entry, looked up): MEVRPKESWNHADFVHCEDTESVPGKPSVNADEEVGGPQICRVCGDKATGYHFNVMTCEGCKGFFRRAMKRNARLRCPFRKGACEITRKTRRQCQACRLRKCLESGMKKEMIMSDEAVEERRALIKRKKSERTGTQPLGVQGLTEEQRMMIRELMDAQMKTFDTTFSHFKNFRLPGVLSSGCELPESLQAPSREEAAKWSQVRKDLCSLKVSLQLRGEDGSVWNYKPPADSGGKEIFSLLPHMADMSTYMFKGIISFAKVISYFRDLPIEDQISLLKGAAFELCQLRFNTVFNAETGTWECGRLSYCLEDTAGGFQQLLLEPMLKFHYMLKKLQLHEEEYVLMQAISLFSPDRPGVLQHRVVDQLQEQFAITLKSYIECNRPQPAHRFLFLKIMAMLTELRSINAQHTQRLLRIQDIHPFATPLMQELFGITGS

As to `CC1(C)C(C=C(Cl)Cl)C1C(=O)OC(C#N)c1cccc(Oc2ccccc2)c1` (centres undefined), the Potency entry in [1], in assay [2], in assay [3], in assay [5], in assay [6] and in assay [7] was “inactive” in each case. For the same compound, the Potency entry in assay [8], in [11] and in assay [12] was “inactive” in each case. The Potency in [4] was 2.73 µM (active); in assay [9] it was 17.8 µM (active) and 24.5 µM (active); in [10], 5.64 µM (active) and 12.3 µM (active).

For `CC(C)c1ccc(CO)cc1`, the Potency entry in [1], in assay [2], in assay [3], in [4], in assay [5] and in assay [6] was “inactive” each time. For the same compound, the Potency result in assay [7], in assay [8] and in assay [12] was “inactive” throughout. Also, in [10], the Potency is 39.9 µM (active).

Take `CCCCN(CC)c1c([N+](=O)[O-])cc(C(F)(F)F)cc1[N+](=O)[O-]`: the Potency result in assay [1], in assay [2], in assay [3], in assay [13], in assay [5] and in assay [6] was “inactive” throughout. Besides, the Potency result in assay [7], in [8] and in [14] was “inactive” throughout. Also, the Potency was 27.7 µM (active) and 7.7 µM (active) in [4]; 72.1 µM (active) and 20 µM (active) in assay [9]; 31.7 µM (active) in assay [10]; 22.4 µM (active) in [11].

As for `Nc1ccc(Cl)c(Cl)c1`, the Potency result in assay [1], in assay [2], in assay [3], in assay [4], in assay [13] and in assay [5] was “inactive” throughout. The Potency entry in assay [6], in assay [7], in assay [8], in assay [9] and in [12] was “inactive” in each case. Moreover, the Potency in assay [10] was 36.4 µM (active) and 35.6 µM (active); in assay [11] it was 40.9 µM (active) and 35.6 µM (active).

Take `CCOCN(C(=O)CCl)c1c(C)cccc1CC`: the Potency entry in assay [1], in assay [2], in [5], in assay [6], in assay [7] and in assay [8] was “inactive” throughout. The Potency entry in [12] and in assay [14] was “inactive” each time. In addition, the Potency in assay [4] was 2.58 µM (active); in assay [13] it was 33.6 µM (active) and inactive; in assay [9], 9.47 µM (active) and 15.9 µM (active); in assay [10] it was 30 µM (active) and 39.9 µM (active); in assay [11] it was 33.6 µM (active) and inactive.

Take `C1=Cc2cccc3cccc1c23`: the Potency result in assay [1], in assay [2], in assay [3], in assay [4], in assay [13] and in assay [5] was “inactive” in each case. Besides, the Potency entry in [6], in [7], in assay [8], in assay [10] and in [12] was “inactive” throughout. For the same compound, the Potency in assay [11] was 31.2 µM (active) and 25.2 µM (active).

Regarding `O=Cc1ccco1`, the Potency result in assay [15], in assay [2], in assay [3], in [4], in assay [5] and in assay [6] was “inactive” in each case. In addition, the Potency entry in assay [7], in assay [8], in [9], in assay [10], in assay [11] and in assay [12] was “inactive” each time. The Potency entry in assay [14] is “inactive”. For the same compound, the max activation in assay [16] was -0.979% (inactive). Besides, the compound was called inactive in assay [17] and in [18].
